# Assay results: PubChem BioAssay AID588492 (Sanford-Burnham Center for Chemical Genomics, 2011)
# Several values for one entry are separate records, joined by “and”; a condition that tells them apart may be missing. Equal values may be shown once. In all, about 360,000 compounds went through this assay and about 2,300 (0.64%) were called active. The sample holds actives, similar compounds and a random draw of the others, so the mix is not that of the screen. A number with no mark means an inactive call.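 Rule for the calls: active = compounds giving at least 50% protection of heart cells from peroxide-induced death in the single-dose screen, raw or plate-pattern-corrected value; inactive = the rest.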
# Test: cardioprotection against H2O2-induced cell death, primary screen, uHTS, H9c2 cells, ATPLite luminescence (AID 588492);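 note: 0% = DMSO wells with peroxide and 100% = DMSO wells without peroxide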
# Settings: H9c2 cardiomyocytes, H2O2 injury protection, 2 h, at 20 µM, stronger effect = higher value
row,SMILES,protection from H2O2 cell death
1,CCc1cccc(CC)c1N1C(=O)CC(Sc2ccccc2N)C1=O (centres undefined),-0.9%
2,COc1ccc(-c2ccc(Nc3ccc(S(=O)(=O)N4CCCC4)cc3)nn2)cc1OC,58.5% (active)
3,O=c1cc(CN2CCN(S(=O)(=O)/C=C/c3ccccc3)CC2)c2ccc(O)cc2o1,24.9%
4,CCOC(=O)N1CCN(C(=O)C2CCN(c3ncnc4c3sc3cccc(F)c34)CC2)CC1,-28.4%
5,O=C(Cn1cnc2ccccc21)Nc1ccccc1-c1ccccc1,-5.3%
6,CC(C)CNC(=S)NNC(=O)c1ccccc1OC(F)F,-3.4%
7,O=C(c1ccccc1)N1CCN(C(=O)c2cc3nc(-c4ccccc4)cc(C(F)(F)F)n3n2)CC1,11.3%
8,Cc1cc(NC(=O)C(C)N2C(=O)c3ccccc3S2(=O)=O)no1 (centres undefined),6.5%
9,O=C(Oc1cccc(N2C(=O)C3C4c5ccccc5C(c5ccccc54)C3C2=O)c1)c1ccco1 (centres undefined),-6.6%
10,NC(=O)Cn1c(=O)oc2ccccc21,6.1%
11,COc1ccc(-c2[nH]ncc2/C=N/NC(=O)c2cc(Br)ccc2O)c(OC)c1,3.5%
12,Cn1c(C(=O)N2CCC(C(N)=O)CC2)cc2c(=O)n(C)c3ccccc3c21,1.2%
13,O=C1CCC/C=C/C[C@@H](CC(=O)N(CCO)Cc2ccccc2)C(=O)NC[C@H](c2ccccc2)O1,0.5%
14,COc1cc(NS(=O)(=O)c2ccc3ccccc3c2)c2ncccc2c1,61.8% (active)
15,O=C(CSc1c2c(nc3ccc(Cl)cc13)CCCC2)NCc1ccco1,5.3%
16,O=C(Nc1cccc2cccnc12)c1ccc2sc([C@H]3C[C@H](O)[C@@H](CO)O3)nc2c1,76.9% (active)
17,COc1ccc(-c2nc3ccccc3n2CCC(C)C)cc1OC,6.5%
18,COc1cc(NC(=O)COC(=O)c2ccc([N+](=O)[O-])s2)cc(OC)c1OC,41.6%
19,CN(C(=O)c1ccccn1)c1nnc(-c2ccccn2)s1,-5.5%
20,Cn1c(C(=O)NCCc2ccsc2)cc2c(=O)n(C)c3ccccc3c21,96.5% (active)

row,SMILES,protection from H2O2 cell death
1,COc1cc(OC)c(C(=O)OC(C)C(=O)Nc2cc(C(F)(F)F)ccc2Cl)cc1OC (centres undefined),-5%
2,O=C1CCN(Cc2ccc([N+](=O)[O-])cc2)CCN1[C@H](CO)Cc1ccccc1,0.1%
3,CCC(C)(C)NC(=O)C(c1cccc(OC)c1OC)N(CC(C)C)C(=O)CCC(=O)Nc1cc(C)on1 (centres undefined),1.2%
4,COc1ccc(N(CC(=O)N/N=C/c2cccs2)S(=O)(=O)c2ccc(OC)c(OC)c2)cc1,52.7% (active)
5,Cc1c(Cl)c([N+](=O)[O-])nn1Cc1ccc(C(=O)N/N=C\c2cc(Cl)ccc2O)o1,67.5% (active)
6,O=Cc1c(N2CCN(c3cccc(Cl)c3)CC2)nc2ccccn2c1=O,42.7%
7,Fc1ccc(-c2ccc(-c3nn4c(-c5ccco5)nnc4s3)o2)cc1,98.7% (active)
8,Cc1ccc(C(=O)C(C)OC(=O)Cc2n[nH]c(=O)c3ccccc23)cc1C (centres undefined),12.9%
9,O=C(NCC1(N2CCCCC2)CCCCC1)c1cccc(S(=O)(=O)Nc2ccccc2Cl)c1,28.2%
10,CC(Nc1ccccc1)c1cccnc1 (centres undefined),4.3%
11,c1ccc(CCc2ccccn2)cc1,-1.9%
12,Cc1ccc(NC(=O)C2CC2c2ccccc2)cc1 (centres undefined),-6.9%
13,CCC1(CC)NC(=O)N(CC(=O)OCC(=O)c2cc(C)c(C)cc2C)C1=O,4.7%
14,COC(=O)c1ccc(Nc2ncnc3sccc23)cc1,5.6%
15,CCCCC(=O)Nc1ccc2c(c1)C(=O)NC2=O,9.9%
16,C/C(=N/Nc1nc(-c2ccccc2)c(CC(=O)O)s1)c1ccccc1,-8.5%
17,O=C(NN=Cc1ccccc1O)C(=O)NN=Cc1ccccc1O,53.6% (active)
18,COC(=O)[C@H]1[C@H]2C[C@H]3c4[nH]c5ccccc5c4CCN3C[C@@H]2CC[C@@H]1O,-2.1% and 1%
19,COC(=O)c1ccc(S(=O)(=O)NCc2ccccc2)n1C,-1.9%
20,CCOC(=O)N1CCN(C(=O)CN(C2CCCCC2)S(C)(=O)=O)CC1,-2.2%

row,SMILES,protection from H2O2 cell death
1,Cc1cc(C)c2nc(N3CCC(C(=O)NCCN4CCOCC4)CC3)sc2c1,-1.3%
2,COC(=O)c1ccc(C(NC(=O)OCc2ccccc2)/C(F)=C/[C@@H](C)C(=O)O)cc1 (some centres undefined),1.8%
3,CC1CCCCC1NC(=O)COc1ccc(C#N)cc1 (centres undefined),7%
4,O=C(COC(=O)Cn1cnc2ccccc21)Nc1cccc2c1C(=O)c1ccccc1C2=O,59.5% (active)
5,O=C(Nc1nnc([C@H]2C[C@H](O)[C@@H](CO)O2)s1)c1cccc(Cl)c1,3%
6,CCOc1cccc(-c2nn3c(-c4ccccn4)nnc3s2)c1,68% (active)
7,O=C(OCc1nnc(-c2ccccc2)o1)c1cc(=O)[nH]c2ccccc12,3.9%
8,O=C(NCCN1C(=O)C2C3C=CC(C3)C2C1=O)Nc1ccccn1 (centres undefined),-2.9%
9,COc1ccc(NC(=O)CN(C)C(=O)c2cc(C)oc2C)cc1,-3.2%
10,COc1cccc(N2CC(C(=O)NCc3n[nH]c(=O)c4ccccc34)CC2=O)c1 (centres undefined),50.2% (active)
11,COc1ccc(CNC(=O)C(c2ccc(O)cc2)N(Cc2ccco2)C(=O)c2snc(C(N)=O)c2N)cc1 (centres undefined),49%
12,Oc1c(C(c2ccccn2)N2CCOCC2)ccc2cccnc12 (centres undefined),64.9% (active)
13,Cc1ccc(C(=O)OCC(=O)NC2CCCCCCC2)cc1C,-0.9%
14,CC(=O)NC(c1cccs1)c1cc(Br)c2cccnc2c1O (centres undefined),43.4%
15,Cc1ccc(/C=N/NC(=O)CSc2nc3ccccc3o2)cc1,-4.4%
16,COc1cccc(Cn2cnc3c([N+](=O)[O-])c(C)c(C)cc32)c1,1.8%
17,O=C(OCCOCn1cc(Br)c(=O)[nH]c1=O)c1ccccc1,7.1%
18,CCOC(=O)[C@H]1CCC[C@@H](NS(=O)(=O)c2ccc(NC(C)=O)cc2)C1,3.9%
19,CC(=O)c1c(C)[nH]c(C(=O)OCC(=O)Nc2sc3c(c2C#N)CCCC3)c1C,-12.2%
